According to PubChem BioAssay AID624167 (Sanford-Burnham Center for Chemical Genomics, 2012):

Assay: inhibition of PEG-3 promoter-driven reporter – cell-based, HeLa, luciferase, CREF/GAPDH counter-screen panel, dose response (AID 624167)
Conditions: CREF/GAPDH counter-screens; run 2, dose range 1, at 100 µM (top of the series)

Row | Structure (SMILES) | inhibition
1 | O=C1C=CC(=O)N1c1ccc(-c2nc3ccccc3o2)cc1 | 90.3%
2 | Cc1ccc(C(C[N+](=O)[O-])Sc2ccc(N)cc2)cc1 (stereo not drawn) | 99.2%
3 | CC1=NOC(=O)/C1=C\c1ccc(-c2ccccc2Br)o1 | 98.7%
4 | CCCCC(=O)NC(c1ccc(OC)cc1)c1ccc2cccnc2c1O (stereo not drawn) | 20.5%
5 | CCc1ccc(/C=C2\SC(=S)N(CCCC(=O)Nc3cc(C)on3)C2=O)cc1 | 84.8%
6 | CCCC(=O)NC(c1ccc(C(C)C)cc1)c1ccc2cccnc2c1O (stereo not drawn) | 45.7%
7 | Clc1ccccc1/C=C/c1nc(-c2ccccn2)no1 | 96.2%
8 | CCCCCCCn1c(=N)n(CC(=O)c2ccco2)c2ccccc21 | 90.6%
9 | Cc1ccc(/C=C2\SC(=S)N(CCCC(=O)Nc3ccccn3)C2=O)cc1 | 76.5%
10 | CCCn1nc(C(=O)Nc2nc(-c3ccccn3)cs2)c2ccccc2c1=O | 37.9%
11 | COc1cc(C(=O)N/N=C(\c2ccccc2)c2ccccn2)cc(OC)c1OC | 11.7%
12 | CC(=O)c1cccc(-c2ccnc3c2CC(C(=O)Nc2cccc(NS(C)(=O)=O)c2)O3)c1 (stereo not drawn) | 52%
13 | COc1cc(CNCCCN2CCOCC2)cc(Br)c1OCc1ccc(Cl)cc1 | 90.7%
14 | O=C(N/N=C\c1c(O)ccc2ccccc12)c1cncc(Br)c1 | 72.8%
15 | COC1CC(C)C(OC)c2cc(O)cc(c2O)NC(=O)C(C)=CC=CC(C)C(OC(N)=O)C(C)=CC(C)C1OC (stereo not drawn) | 84.8%
16 | O=C(Nc1ccccc1)c1nc[nH]c1C(=O)NCCCCCCNC(=O)c1[nH]cnc1C(=O)Nc1ccccc1 | 83%
17 | COc1cc(Nc2c3ccccc3nc3ccccc23)cc(OC)c1OC | 100%

Row | Structure (SMILES) | inhibition
18 | COc1ccc(C(NC(C)=O)c2ccc3cccnc3c2O)c(OC)c1 (stereo not drawn) | 0.125%
19 | CN1OC[C@@H]2CN(S(=O)(=O)c3cccc(C(F)(F)F)c3)[C@H](c3ccc(-c4cc5ccccc5o4)cc3)C[C@@H]21 | 70.9%
20 | Cc1ccc(OCC(=O)c2cc(C)n(-c3ccccc3)c2C)c([N+](=O)[O-])n1 | 65.4%
21 | CCCC(=O)NC(c1ccc(N(C)C)cc1)c1ccc2cccnc2c1O (stereo not drawn) | 27.1%
22 | Cc1cc(Br)ccc1NC(=O)CNC(=O)Cn1ncc(Cl)c(Cl)c1=O | 98.9%
23 | Cc1cc(C(=O)Nc2cccc(C(=O)O)c2)oc1C | 92.8%
24 | CN1CCC2(CC1)N=C(c1ccc(F)cc1)C(=S)N2C(=O)c1ccc(C(C)(C)C)cc1 | 97.8%
25 | CCC(C)Cn1c(O)cc2nn(-c3nc4ccccc4s3)c(=O)c-2c1C (stereo not drawn) | 95.7%
26 | O=C(/C=C/c1ccc(Cl)c([N+](=O)[O-])c1)c1ccc(O)cc1 | 99.5%
27 | O=C(CCSc1nc2ccccc2s1)N/N=C/c1c(O)ccc2ccccc12 | 0.467%
28 | COC(=O)C1C=CC(OC2OC(COC(C)=O)C(OC(C)=O)C(OC(C)=O)C2OC(C)=O)n2c(=O)n(-c3ccccc3)c(=O)n21 (stereo not drawn) | 84.2%
29 | O=C(N/N=C/c1ccc(Cl)c([N+](=O)[O-])c1)c1cc(-c2ccc3c4c(cccc24)CC3)n[nH]1 | 98.4%
30 | CCCCC(=O)NC(c1ccccc1)c1ccc2cccnc2c1O (stereo not drawn) | 45.2%
31 | O=C(CCn1cnc(-c2ccccc2)c1-c1ccccc1)N/N=C/c1ccccc1O | 55.9%
32 | CS(=O)(=O)c1ccc(-c2sc3ccccc3c2C#CCCO)cc1 | 81.8%
33 | CS(=O)(=O)c1ccc(-c2cn3cc(C(=O)O)ccc3n2)cc1 | 78.3%
